# Experimental data as given in PubChem BioAssay AID1476 (National Center for Advancing Translational Sciences (NCATS), 2009).
# Among all 200,000 compounds or so, about 4,500 (2.2%) were called active. Another 12% or so got no clear call; they are omitted. The sample holds actives, similar compounds and a random draw of the others, so the mix is not that of the screen. Values without a mark were called inactive. Calls follow the shape of the dose curve; as a rule, active = well fitted inhibition curve with a large enough effect; inconclusive = small, poorly fitted or top-dose-only effect, or effect the other way; inactive = flat fitted curve, though single readings scatter.
# Biological target: Cruzipain (Trypanosoma cruzi) (UniProt P25779)
# Assay: qHTS Assay for Promiscuous and Specific Inhibitors of Cruzain (without detergent); also: nearly all actives have a fitted effect of over 40% in size;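 as to max response, negative = inhibition: plate controls were enzyme without inhibitor for no effect and buffer without enzyme for full effect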
# Conditions: purified cruzain, Z-FR-AMC fluorescence, no detergent
# Summary of the method: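 Detergent-free condition (0.00005% Triton X-100) in acetate buffer pH 5.5 with DTT. 1.5 nM enzyme and compound were pre-mixed 15 min, then 2 uM Z-FR-AMC substrate added; reaction progress from fluorescence change between first and third reads (60 s).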
# Potency is read from the fitted curve at half-maximal effect.
# Sequence of Cruzipain (Trypanosoma cruzi) (P25779 123-467 limits assumed): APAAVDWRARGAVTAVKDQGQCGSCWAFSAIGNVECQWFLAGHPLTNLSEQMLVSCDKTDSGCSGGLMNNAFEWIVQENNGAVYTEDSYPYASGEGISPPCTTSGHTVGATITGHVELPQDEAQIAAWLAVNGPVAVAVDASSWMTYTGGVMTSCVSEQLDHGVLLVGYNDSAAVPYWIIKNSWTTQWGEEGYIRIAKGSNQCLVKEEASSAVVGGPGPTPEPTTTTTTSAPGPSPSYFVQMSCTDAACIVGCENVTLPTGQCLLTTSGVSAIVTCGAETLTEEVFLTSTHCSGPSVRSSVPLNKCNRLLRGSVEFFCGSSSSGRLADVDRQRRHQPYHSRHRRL
SMILES,"max response, negative = inhibition",Potency
Cc1ccc(C)c(CNC(=O)c2cc3ccccn3n2)c1,-9.01%,–
COc1ccc(Br)cc1C1CC(=O)Nc2c1c(C)nn2-c1nc(C)cc(C)n1 (configuration not stated),3.34%,–
CN1CCN(C2(CNC(=O)COc3ccc(C(C)(C)C)cc3)CCCCC2)CC1,-0.272%,–
CC(C)NC(=O)C(=O)NCCN1CCN(S(=O)(=O)c2ccc(Cl)cc2)CC1,-2.28%,–
CCc1ccccc1NC(=O)CSc1nnc(-c2ccccc2)c(-c2ccccc2)n1,-0.884%,–
COCCNC(=O)CCCN1C(=O)c2ccccc2Sc2ncccc21,15.3%,–
Cc1ccc(C)c(N2CCN(C(c3ccccc3)c3nnc(-c4ccccc4)o3)CC2)c1 (configuration not stated),-12.6%,–
COc1ccc(NC(=O)Cn2c(=O)n(Cc3ccco3)c(=O)c3ccccc32)cc1,-4.83%,–
Cc1ccc(NC2(C#N)C(=O)Nc3ccccc32)cc1 (configuration not stated),-4.74%,–
Cc1ccc(Cn2c(C)c3cnn(CC(=O)NCc4ccccc4)c(=O)c3c2C)cc1,-6.45%,–
Cc1ccc(NC(=O)CN2C(=O)C(c3ccc(F)cc3)=NC23CCCCCC3)c(C)c1,4.08%,–
CN(C)c1ccnc(Oc2ccc(F)cc2)c1C#N,-8.17%,–
CCOc1ccc(NC(=O)CSc2nc3ccccc3c(=O)n2Cc2cccs2)cc1,-21.1%,–
CCn1cc(C(=O)NCc2ccc(C)cc2)c(=O)c2cc(S(=O)(=O)N3CCc4ccccc4C3)ccc21,-8.13%,–
O=C(CN1CCN(Cc2ccc(Cl)cc2)C1=O)NCc1ccc(F)cc1,-6.99%,–
COc1ccccc1CSc1nc2ccccc2[nH]1,4.13%,–
CC(C)=C(NC(=O)c1ccco1)C(=O)NCCc1nc2ccccc2[nH]1,-27.9%,–
CCC(=O)N1CCc2cc(S(=O)(=O)NCCC(=O)Nc3cccc(C)c3C)ccc21,-1.54%,–
COc1ccccc1Nc1c2c(nc3ccc(NC(=O)/C=C/c4cc(OC)c(OC)c(OC)c4)cc13)CCCC2,-4.58%,–

SMILES,"max response, negative = inhibition",Potency
N#CCSc1nc2c(c(=O)n1Cc1ccccc1)C1(CCCC1)Cc1ccccc1-2,–,12.6 µM (active)
CCOC(=O)c1cc2c(=O)n3ccccc3nc2n(Cc2ccco2)c1=NC(=O)c1ccc(F)cc1,-18.9%,–
Cc1nn(C(C)C(=O)Nc2ccc(C(C)C)cc2)c(=O)c2c1sc1ccccc12 (configuration not stated),-0.208%,–
O=C(COC(=O)/C=C/c1cn(-c2ccccc2)nc1-c1cccnc1)Nc1ccc(Cl)cc1Cl,–,10 µM (active)
CCOC(=O)C1=C(O)CSC1=Nc1cccc(Cl)c1,-9.26%,–
CCSc1nnc2c(n1)OC(c1ccc(OCC(=O)O)cc1)Nc1ccccc1-2 (configuration not stated),-6.38%,–
O=C(Cn1cnc2c(nnn2Cc2ccc(F)cc2)c1=O)NCc1ccc2c(c1)OCO2,-6.08%,–
COc1ccc(C)cc1Nc1nc2ccccc2c2nnc(C)n12,-0.388%,–
CCCCCCC(=O)Nc1nc(C)c(-c2csc(Nc3cccc(OC)c3)n2)s1,–,10 µM (active)
CCn1c2ccccc2c2cc(NC(=O)COC(=O)c3cc(S(=O)(=O)N4CCCCC4)ccc3Cl)ccc21,–,6.31 µM (active)
O=C(Cc1ccc(-c2ccccc2)cc1)NC(c1ccccc1)c1ccccc1,–,25.1 µM (active)
Cc1ccccc1CNC(=O)C1CCCN(S(=O)(=O)N(C)c2ccc(F)cc2)C1 (configuration not stated),7.13%,–
O=C1CSC2(C(=O)N(Cc3ccccc3)c3ccccc32)N1c1cccc(F)c1 (configuration not stated),2.62%,–
COc1cccc(CNCCSc2nnnn2C)c1OCc1ccccc1Cl,2.75%,–
Cc1ccc(NC(=O)c2ccc3[nH]c(C)cc(=O)c3c2)c(C)c1,-6.14%,–
CCCCN(C)CCCNC(=O)CN1N=C(c2ccc(OC)cc2)CCC1=O,2.7%,–
COc1ccc(C)cc1NC(=O)C(Sc1ccccc1)c1ccccc1 (configuration not stated),-12.8%,–
O=C(CN1C(=O)/C(=C\c2ccccc2F)SC1=S)Nc1nc2ccccc2s1,–,7.94 µM (active)
O=C(O)c1c(CNCc2cccc(F)c2)c2ccccc2n1Cc1ccccc1,0.0489%,–

SMILES,"max response, negative = inhibition",Potency
CCN(c1ccccc1)S(=O)(=O)c1ccc(C(=O)Nc2nccs2)cc1,0.885%,–
CCCCOc1ccc(CN2C(=O)C(=O)c3cc(Br)cc(C)c32)cc1OC,-26.4%,–
COc1cc(OC)c(/C=N/NC(=O)c2ccc([N+](=O)[O-])cc2)cc1Br,-5.61%,–
CN(Cc1ccccc1)c1ccc(-c2nc(-c3ccccc3)no2)cc1[N+](=O)[O-],-0.924%,–
O=C(ON=C1CCN(S(=O)(=O)c2ccccc2)CC1)c1ccc(Cl)cc1,20.4%,–
COc1ccc(-c2cccc(NS(=O)(=O)c3cc(C)c(OC)c(C)c3C)c2)nn1,-5.81%,–
CCOc1ccc(NC(=O)c2c(NC(=O)Cc3ccccc3)sc3c2CCC(C)C3)cc1 (configuration not stated),1.97%,–
C=CCCC(=O)Nc1nc(C)c(-c2csc(Nc3ccc(Cl)cc3)n2)s1,–,12.6 µM (active)
O=C(CN1CCSc2ccccc21)N1CCN(c2ccccc2)CC1,-4.92%,–
COc1ccc(C2CC(c3ccccc3)=NN2C(=O)c2ccc(Cl)c([N+](=O)[O-])c2)cc1 (configuration not stated),–,10 µM (active)
Cc1ccc(C(=O)Nc2nnc(-c3ccncc3)s2)o1,-16.9%,–
COc1ccc(C(=O)Nc2ccc(-n3nncc3-c3ccccc3)cc2)cc1OC,25.3%,–
CCC(=O)N1CCc2cc(CNS(=O)(=O)c3ccc(Br)s3)ccc21,-2.98%,–
Cc1c(Br)c([N+](=O)[O-])nn1CC(=O)Nc1sc2c(c1C(=O)OC(C)C)CCC(C)C2 (configuration not stated),–,15.8 µM (active)
COc1ccc(S(=O)(=O)c2c(Nc3ccc(C)cc3)sc(C(=O)c3ccc(C)cc3)c2N)cc1,–,5.01 µM (active)
Cc1cccc(Cn2c(=O)n(CCC(=O)NCCc3ccc(Cl)cc3)c(=O)c3sccc32)c1,0.837%,–
O=C(/C=C/c1ccccc1)Nc1nnc(SCC(=O)c2ccc3ccccc3c2)s1,–,6.31 µM (active)
CCOc1ccc(NC(=O)CSc2nc3c(c(=O)n2-c2ccccc2OC)SCC3)cc1,-2.8%,–
S=c1nccc(-c2cc(Cl)sc2Cl)[nH]1,–,12.6 µM (active)
